# Test results: ChEMBL document CHEMBL1961873, “Compounds: GSK PKIS; Assays: Nanosyn kinase panel” (2012)
# Columns and labels:
# [1] = target: High affinity nerve growth factor receptor (Homo sapiens) (UniProt P04629); details: at 1 µM;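 further: each value is the mean percent inhibition of TRKA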
# [2] = target: BDNF/NT-3 growth factors receptor (Homo sapiens) (UniProt Q16620); details: at 0.1 µM
# [3] = target: BDNF/NT-3 growth factors receptor (Homo sapiens) (UniProt Q16620); details: at 1 µM
# [4] = target: NT-3 growth factor receptor (Homo sapiens) (UniProt Q16288); details: at 0.1 µM
# [5] = target: NT-3 growth factor receptor (Homo sapiens) (UniProt Q16288); details: at 1 µM
# [6] = target: T1, Tyrosine-protein kinase TXK (Homo sapiens) (UniProt P42681); details: at 0.1 µM
# T1 sequence (whole entry): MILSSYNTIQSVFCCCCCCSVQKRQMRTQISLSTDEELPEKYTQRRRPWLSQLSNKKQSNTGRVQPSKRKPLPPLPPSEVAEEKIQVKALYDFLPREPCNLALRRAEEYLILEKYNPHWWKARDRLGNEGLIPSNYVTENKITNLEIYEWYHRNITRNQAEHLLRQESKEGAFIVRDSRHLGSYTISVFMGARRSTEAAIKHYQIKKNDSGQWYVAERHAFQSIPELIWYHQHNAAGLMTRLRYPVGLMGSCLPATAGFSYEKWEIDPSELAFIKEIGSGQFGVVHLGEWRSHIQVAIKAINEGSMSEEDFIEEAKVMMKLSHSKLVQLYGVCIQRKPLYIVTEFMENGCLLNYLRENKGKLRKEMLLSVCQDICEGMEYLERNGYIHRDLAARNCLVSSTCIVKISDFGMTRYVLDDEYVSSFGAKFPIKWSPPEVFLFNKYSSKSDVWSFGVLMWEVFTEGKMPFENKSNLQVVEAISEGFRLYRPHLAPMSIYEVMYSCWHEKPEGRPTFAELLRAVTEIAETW
# [7] = target: T1, Tyrosine-protein kinase TXK (Homo sapiens); details: at 1 µM
# [8] = target: Non-receptor tyrosine-protein kinase TYK2 (Homo sapiens) (UniProt P29597); details: at 0.1 µM;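 further: each value is a mean of the inhibition readings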
# [9] = target: T2, Dual specificity protein kinase TTK (Homo sapiens) (UniProt P33981); details: at 1 µM;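 further: reported figures are mean TTK inhibition at 1 µM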
# T2 sequence (whole entry): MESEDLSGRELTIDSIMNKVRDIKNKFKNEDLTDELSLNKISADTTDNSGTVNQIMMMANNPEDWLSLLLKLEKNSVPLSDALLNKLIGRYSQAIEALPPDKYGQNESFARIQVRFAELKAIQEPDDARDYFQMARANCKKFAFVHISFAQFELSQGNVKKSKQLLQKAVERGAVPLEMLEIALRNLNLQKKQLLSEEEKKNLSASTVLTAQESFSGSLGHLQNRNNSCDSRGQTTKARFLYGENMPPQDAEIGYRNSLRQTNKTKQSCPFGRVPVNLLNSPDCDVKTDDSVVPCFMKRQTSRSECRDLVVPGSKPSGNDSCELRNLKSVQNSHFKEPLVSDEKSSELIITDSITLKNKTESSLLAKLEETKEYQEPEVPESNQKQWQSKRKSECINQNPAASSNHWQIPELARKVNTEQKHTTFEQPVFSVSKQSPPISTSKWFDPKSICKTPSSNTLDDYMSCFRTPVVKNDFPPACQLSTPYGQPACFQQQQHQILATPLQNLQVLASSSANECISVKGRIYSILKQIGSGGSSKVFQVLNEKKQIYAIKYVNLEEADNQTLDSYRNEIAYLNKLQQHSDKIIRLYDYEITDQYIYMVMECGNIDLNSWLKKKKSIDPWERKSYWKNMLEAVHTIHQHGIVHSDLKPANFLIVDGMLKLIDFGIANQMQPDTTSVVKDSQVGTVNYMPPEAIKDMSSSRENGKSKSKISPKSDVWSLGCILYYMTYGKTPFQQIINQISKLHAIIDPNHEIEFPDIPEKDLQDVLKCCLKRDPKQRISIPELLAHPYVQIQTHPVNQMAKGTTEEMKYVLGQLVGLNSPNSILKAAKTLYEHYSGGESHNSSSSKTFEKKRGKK
# [10] = target: T3, Aurora kinase A (Homo sapiens) (UniProt O14965); details: at 0.1 µM
# T3 sequence (whole entry): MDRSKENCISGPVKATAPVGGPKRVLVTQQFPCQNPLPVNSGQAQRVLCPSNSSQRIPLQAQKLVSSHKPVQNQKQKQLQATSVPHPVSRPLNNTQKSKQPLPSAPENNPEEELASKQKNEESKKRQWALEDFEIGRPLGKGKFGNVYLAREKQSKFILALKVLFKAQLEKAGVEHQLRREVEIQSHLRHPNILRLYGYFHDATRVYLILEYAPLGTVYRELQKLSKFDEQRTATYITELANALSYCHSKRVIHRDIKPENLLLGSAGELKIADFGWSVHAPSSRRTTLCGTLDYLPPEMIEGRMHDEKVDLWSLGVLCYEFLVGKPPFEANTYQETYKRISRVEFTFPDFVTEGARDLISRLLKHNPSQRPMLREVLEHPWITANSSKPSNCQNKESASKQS
# [11] = target: T3, Aurora kinase A (Homo sapiens); details: at 1 µM
# [12] = target: Aurora kinase B (Homo sapiens) (UniProt Q96GD4); details: at 0.1 µM
# [13] = target: Aurora kinase B (Homo sapiens) (UniProt Q96GD4); details: at 1 µM
# [14] = target: T4, Aurora kinase C (Homo sapiens) (UniProt Q9UQB9); details: at 0.1 µM
# T4 sequence (whole entry): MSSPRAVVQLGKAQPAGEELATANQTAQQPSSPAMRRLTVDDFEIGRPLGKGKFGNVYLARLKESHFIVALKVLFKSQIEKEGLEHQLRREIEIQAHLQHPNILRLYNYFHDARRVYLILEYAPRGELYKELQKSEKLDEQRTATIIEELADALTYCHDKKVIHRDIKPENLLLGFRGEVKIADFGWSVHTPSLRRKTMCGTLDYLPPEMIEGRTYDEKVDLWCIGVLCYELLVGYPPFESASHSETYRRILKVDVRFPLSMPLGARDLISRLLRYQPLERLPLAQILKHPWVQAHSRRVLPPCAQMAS
# [15] = target: T4, Aurora kinase C (Homo sapiens); details: at 1 µM
# [16] = target: Serine/threonine-protein kinase 10 (Homo sapiens) (UniProt O94804); details: at 0.1 µM
# [17] = target: Serine/threonine-protein kinase 10 (Homo sapiens) (UniProt O94804); details: at 1 µM
# [18] = target: T5, Mitogen-activated protein kinase kinase kinase kinase 2 (Homo sapiens) (UniProt Q12851); details: at 0.1 µM
# T5 sequence (whole entry): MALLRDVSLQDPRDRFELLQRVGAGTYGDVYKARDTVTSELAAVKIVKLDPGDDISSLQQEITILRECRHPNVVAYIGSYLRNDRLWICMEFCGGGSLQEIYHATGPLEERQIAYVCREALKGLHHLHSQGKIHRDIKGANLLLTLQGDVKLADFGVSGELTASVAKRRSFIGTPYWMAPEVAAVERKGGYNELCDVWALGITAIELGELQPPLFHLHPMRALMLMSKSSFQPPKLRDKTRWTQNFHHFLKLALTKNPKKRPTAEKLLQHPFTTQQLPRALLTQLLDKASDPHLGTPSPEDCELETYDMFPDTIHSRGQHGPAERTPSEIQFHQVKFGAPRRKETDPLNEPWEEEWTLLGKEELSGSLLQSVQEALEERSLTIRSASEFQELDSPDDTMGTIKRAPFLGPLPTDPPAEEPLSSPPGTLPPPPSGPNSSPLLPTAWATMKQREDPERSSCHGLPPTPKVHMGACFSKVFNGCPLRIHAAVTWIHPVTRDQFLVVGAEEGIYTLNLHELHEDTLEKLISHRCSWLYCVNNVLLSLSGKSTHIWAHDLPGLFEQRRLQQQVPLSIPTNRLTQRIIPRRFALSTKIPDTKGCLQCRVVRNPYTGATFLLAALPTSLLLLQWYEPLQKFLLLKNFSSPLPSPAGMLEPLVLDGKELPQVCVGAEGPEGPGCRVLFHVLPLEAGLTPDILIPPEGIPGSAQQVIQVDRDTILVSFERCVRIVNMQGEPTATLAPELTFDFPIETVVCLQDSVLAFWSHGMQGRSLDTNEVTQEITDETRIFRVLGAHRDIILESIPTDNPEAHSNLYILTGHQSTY
# [19] = target: T5, Mitogen-activated protein kinase kinase kinase kinase 2 (Homo sapiens); details: at 1 µM
# [20] = target: Mitogen-activated protein kinase kinase kinase kinase 4 (Homo sapiens) (UniProt O95819); details: at 0.1 µM
# Chain of Mitogen-activated protein kinase kinase kinase kinase 4 (Homo sapiens) (O95819 2-1239 limits assumed): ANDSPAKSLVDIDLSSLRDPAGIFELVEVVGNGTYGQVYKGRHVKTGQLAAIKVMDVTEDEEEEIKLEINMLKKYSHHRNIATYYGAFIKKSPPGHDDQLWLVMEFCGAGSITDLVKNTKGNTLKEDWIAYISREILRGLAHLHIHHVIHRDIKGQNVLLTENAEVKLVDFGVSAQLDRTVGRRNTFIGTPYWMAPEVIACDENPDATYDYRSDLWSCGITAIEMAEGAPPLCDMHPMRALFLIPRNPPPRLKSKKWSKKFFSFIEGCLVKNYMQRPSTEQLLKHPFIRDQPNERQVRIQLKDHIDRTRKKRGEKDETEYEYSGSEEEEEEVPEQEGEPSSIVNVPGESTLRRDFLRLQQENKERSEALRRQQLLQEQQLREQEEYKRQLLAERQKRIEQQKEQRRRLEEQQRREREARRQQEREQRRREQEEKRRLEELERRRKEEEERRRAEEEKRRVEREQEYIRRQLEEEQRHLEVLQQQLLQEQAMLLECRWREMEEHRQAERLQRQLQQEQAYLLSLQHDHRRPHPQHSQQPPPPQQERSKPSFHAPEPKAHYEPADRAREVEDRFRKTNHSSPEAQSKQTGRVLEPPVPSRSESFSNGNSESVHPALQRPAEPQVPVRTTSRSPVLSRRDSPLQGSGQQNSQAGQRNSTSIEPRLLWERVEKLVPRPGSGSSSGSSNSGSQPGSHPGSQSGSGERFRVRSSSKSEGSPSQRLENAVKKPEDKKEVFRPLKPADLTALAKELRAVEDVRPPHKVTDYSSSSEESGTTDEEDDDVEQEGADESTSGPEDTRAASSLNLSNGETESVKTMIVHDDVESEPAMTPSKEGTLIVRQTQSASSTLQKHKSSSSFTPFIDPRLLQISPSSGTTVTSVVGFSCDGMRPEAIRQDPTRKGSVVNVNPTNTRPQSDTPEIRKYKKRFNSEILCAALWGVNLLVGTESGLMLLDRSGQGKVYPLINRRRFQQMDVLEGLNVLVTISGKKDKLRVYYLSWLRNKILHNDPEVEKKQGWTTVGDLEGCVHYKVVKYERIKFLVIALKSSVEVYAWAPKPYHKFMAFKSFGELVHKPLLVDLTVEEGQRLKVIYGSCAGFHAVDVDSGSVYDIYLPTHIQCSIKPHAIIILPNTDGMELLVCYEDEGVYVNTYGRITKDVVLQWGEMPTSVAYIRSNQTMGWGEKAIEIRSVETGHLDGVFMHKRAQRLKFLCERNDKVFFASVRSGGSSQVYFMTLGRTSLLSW
# Chain of BDNF/NT-3 growth factors receptor (Homo sapiens) (Q16620 32-822 limits assumed): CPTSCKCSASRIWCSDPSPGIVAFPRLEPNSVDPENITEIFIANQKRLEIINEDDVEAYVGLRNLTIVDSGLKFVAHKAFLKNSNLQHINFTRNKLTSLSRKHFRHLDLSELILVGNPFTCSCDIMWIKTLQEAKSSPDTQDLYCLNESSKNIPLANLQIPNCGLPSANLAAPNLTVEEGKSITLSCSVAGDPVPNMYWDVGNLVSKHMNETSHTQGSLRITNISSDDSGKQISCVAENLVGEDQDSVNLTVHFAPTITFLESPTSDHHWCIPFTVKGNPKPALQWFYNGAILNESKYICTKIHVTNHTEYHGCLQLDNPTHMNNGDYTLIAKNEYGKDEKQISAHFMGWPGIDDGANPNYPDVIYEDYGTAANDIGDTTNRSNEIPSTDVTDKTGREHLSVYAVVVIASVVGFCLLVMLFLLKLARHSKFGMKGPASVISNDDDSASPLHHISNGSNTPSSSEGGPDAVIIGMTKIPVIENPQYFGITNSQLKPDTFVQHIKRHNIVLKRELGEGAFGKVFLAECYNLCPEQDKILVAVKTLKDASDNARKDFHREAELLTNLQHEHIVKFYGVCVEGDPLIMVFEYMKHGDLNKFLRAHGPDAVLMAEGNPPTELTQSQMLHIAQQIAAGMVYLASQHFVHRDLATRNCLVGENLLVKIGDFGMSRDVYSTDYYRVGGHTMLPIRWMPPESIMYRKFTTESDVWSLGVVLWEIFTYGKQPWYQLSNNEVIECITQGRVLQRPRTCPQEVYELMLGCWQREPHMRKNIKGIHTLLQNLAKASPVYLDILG
# Chain of Aurora kinase B (Homo sapiens) (Q96GD4 whole entry): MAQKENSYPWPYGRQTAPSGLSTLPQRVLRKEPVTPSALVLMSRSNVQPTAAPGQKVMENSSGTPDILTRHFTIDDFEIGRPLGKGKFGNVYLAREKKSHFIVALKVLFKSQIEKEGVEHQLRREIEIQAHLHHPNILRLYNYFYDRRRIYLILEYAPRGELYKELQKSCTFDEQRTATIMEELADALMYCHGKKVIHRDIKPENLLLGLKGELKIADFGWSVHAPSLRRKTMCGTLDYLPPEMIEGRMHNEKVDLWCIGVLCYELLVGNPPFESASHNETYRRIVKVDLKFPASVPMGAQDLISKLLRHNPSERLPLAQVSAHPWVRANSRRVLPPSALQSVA
# Chain of Serine/threonine-protein kinase 10 (Homo sapiens) (O94804 whole entry, looked up): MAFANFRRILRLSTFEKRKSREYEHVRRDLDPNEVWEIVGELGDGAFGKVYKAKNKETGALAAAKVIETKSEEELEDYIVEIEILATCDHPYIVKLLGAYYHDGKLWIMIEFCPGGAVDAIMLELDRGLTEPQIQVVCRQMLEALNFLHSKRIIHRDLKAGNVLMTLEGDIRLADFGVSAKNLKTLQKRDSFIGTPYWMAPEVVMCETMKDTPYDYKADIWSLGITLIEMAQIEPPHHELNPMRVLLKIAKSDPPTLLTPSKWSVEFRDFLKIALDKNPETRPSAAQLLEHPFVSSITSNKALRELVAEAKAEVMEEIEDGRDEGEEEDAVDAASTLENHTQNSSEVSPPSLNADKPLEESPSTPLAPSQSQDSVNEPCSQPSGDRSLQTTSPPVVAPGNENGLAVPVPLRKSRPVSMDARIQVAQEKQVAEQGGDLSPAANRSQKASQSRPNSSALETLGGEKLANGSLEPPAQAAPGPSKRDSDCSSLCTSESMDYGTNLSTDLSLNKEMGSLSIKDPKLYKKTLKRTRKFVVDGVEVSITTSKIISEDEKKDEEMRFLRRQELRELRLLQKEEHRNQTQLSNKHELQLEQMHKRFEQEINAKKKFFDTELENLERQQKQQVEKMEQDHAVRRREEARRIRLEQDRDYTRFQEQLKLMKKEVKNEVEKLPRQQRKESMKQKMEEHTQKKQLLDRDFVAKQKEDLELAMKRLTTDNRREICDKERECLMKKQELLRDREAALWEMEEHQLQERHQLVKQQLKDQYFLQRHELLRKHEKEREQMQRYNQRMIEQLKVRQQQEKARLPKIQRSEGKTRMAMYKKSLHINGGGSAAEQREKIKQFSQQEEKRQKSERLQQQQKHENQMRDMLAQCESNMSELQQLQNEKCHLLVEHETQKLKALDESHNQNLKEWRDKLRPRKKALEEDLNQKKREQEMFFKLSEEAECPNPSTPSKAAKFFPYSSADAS
# Chain of High affinity nerve growth factor receptor (Homo sapiens) (P04629 33-796 limits assumed): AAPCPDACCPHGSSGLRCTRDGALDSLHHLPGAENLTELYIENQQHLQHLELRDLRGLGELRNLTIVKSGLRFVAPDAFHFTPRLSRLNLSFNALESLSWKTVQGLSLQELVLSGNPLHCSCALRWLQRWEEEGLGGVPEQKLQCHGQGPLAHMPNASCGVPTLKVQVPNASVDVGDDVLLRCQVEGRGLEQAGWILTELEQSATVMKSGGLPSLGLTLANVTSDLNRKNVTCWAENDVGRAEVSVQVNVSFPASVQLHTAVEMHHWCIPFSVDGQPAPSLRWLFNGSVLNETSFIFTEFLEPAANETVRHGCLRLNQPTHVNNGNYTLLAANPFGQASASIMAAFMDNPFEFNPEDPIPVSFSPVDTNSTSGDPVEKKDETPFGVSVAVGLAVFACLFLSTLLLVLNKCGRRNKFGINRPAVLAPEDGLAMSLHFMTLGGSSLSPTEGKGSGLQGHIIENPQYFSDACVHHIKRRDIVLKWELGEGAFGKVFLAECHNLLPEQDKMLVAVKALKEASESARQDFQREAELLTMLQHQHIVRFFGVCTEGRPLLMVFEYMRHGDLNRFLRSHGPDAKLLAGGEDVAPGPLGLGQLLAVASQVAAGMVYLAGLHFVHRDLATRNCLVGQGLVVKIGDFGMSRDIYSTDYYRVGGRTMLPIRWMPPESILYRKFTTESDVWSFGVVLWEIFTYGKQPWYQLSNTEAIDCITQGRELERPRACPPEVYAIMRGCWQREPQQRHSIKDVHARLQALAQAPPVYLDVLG
# Chain of NT-3 growth factor receptor (Homo sapiens) (Q16288 32-839 limits assumed): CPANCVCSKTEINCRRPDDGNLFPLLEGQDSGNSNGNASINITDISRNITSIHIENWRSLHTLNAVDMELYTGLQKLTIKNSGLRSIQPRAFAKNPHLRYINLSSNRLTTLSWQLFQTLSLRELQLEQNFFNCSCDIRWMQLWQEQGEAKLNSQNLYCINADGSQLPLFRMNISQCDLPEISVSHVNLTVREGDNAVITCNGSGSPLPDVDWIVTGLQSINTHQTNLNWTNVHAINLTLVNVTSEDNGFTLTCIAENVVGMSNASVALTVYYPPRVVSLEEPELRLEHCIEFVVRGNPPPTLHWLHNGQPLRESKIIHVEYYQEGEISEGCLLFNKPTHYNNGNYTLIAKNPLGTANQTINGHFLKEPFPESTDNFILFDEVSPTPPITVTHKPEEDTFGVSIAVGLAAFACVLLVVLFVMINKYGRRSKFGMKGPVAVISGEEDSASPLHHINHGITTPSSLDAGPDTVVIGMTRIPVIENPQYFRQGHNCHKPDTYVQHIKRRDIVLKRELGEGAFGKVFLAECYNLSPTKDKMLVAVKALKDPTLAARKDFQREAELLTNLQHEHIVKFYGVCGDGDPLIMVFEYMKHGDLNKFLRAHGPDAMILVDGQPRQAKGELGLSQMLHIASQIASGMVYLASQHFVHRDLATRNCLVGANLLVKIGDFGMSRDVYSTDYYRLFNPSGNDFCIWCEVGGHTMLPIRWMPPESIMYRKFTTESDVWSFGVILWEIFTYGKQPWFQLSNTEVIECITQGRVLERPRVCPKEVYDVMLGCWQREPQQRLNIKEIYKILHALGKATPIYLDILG
SMILES,inhibition [1] [%],inhibition [2] [%],inhibition [3] [%],inhibition [4] [%],inhibition [5] [%],inhibition [6] [%],inhibition [7] [%],inhibition [8] [%],inhibition [9] [%],inhibition [10] [%],inhibition [11] [%],inhibition [12] [%],inhibition [13] [%],inhibition [14] [%],inhibition [15] [%],inhibition [16] [%],inhibition [17] [%],inhibition [18] [%],inhibition [19] [%],inhibition [20] [%]
CCn1c(-c2nonc2N)nc2c(N3CCCC3)nccc21,0.75,-0.07,0.49,-0.45,-0.34,-0.75,-2.21,2.25,-1.76,-1.86,2.53,-1.12,5.43,0.17,-2.42,-0.24,2.42,1.22,4.2,0.97
COc1ccc(-c2nn3ncccc3c2-c2ccnc(Nc3ccc(Cl)c(C(F)(F)F)c3)n2)cc1,-1.35,-0.25,2.61,-0.42,2.6,3.13,3.03,-2.93,5,1.01,6.68,4.71,2.65,0.61,-3.91,4.44,10.5,0.35,0.58,3.81
COc1ccc2cc(-c3c(-c4ccncc4)nc(-c4ccc([S+](C)[O-])cc4)n3C)ccc2c1 (stereo not drawn),1.74,0.67,1.15,0.11,1.86,1.4,4.06,-2.53,7.86,3.45,9.25,4.15,11,2.18,15.4,36,78.4,0.6,0.64,2.59
CS(=O)(=O)CCNCc1nc(-c2ccc3ncnc(Nc4ccc(F)c(Cl)c4)c3c2)cs1,1.47,0.48,4.21,1.55,2.39,3.78,15.9,-3.38,6.34,1.71,9.04,3.41,6.36,2.51,-0.59,5.44,27.7,1.34,2.52,3.38
Cn1cc(C=C2C(=O)Nc3cccnc32)c2ccccc21,66,25.3,75.5,20.5,71.6,2.53,6.47,-0.05,22.8,5.95,57,7.66,55.1,5.21,62.6,3.81,12,2.96,17.9,6.66
COc1ccc(COc2ccc(Cc3cnc(N)nc3N)cc2OC)cc1,50,25.7,75.4,,,4.15,4.97,3.75,3.14,4.1,2.3,3.53,4.95,2.97,16.2,5.28,7.31,3.72,3.99,0.34
CCn1c(-c2nonc2N)nc2ccncc21,-0.79,-1.44,-3.63,-2.79,-1.79,0.17,3.88,0.97,6.38,2.36,6.98,0.79,3.04,0.9,6.04,2.02,4.14,1.41,3.01,2.18
CN1CCC(C(=O)Nc2n[nH]c3nnc(-c4ccccc4)cc23)CC1,1.65,2.71,5.68,2.52,6.56,2.62,4.13,-3.53,15,3.39,8.78,3.81,9.47,4.39,-2.07,8.49,9.99,0.73,3.35,6.6
CCc1cccc(NC(=O)Nc2ccc(Oc3ccc4nc(NC(=O)OC)[nH]c4c3)cc2)c1,43.7,21.4,30.7,20.4,30.3,2.03,5.13,-5.85,6.45,2.16,8.38,7.89,15.6,10.3,37.5,46.8,57.8,1.82,5.21,1.49
COc1ccccc1Nc1ncc(-c2ccccc2)o1,4.51,4.57,8.84,4.02,9.48,0.91,6.86,-6.02,11.9,4.71,8.83,4.39,11.1,3.63,12.5,8.13,8.47,-0.05,4.63,6.79
N#Cc1c(NC(=O)c2cccc3ccccc23)sc2c1CCCC2,1.26,2.03,2.36,2.33,2.63,2.34,4.42,-0.41,0.69,2.42,5.29,1.03,3.57,1.03,2.63,3.84,5.96,1.92,4.41,3.89
CCN1CCC(CC(=O)Nc2n[nH]c3nc(-c4cccs4)c(Br)cc23)CC1,0.88,-0.35,-1.99,-0.62,0.26,-1.07,-3.55,-2.72,-0.41,-2.72,0.27,-0.51,3.7,-1.4,-3.08,-1.57,1.93,0.32,2.2,0.23
c1cnn2ncc(-c3ccnc(Nc4ccc5c(c4)OCCO5)n3)c2c1,9.5,5.33,18.1,5.54,21.3,4.21,17.6,-1.73,35,9.49,85.5,14.4,65.2,18.8,96.8,5.98,23.8,13.6,56.5,11.3
Fc1cccc(COc2ccc(Nc3ncnc4sc(-c5cccs5)cc34)cc2Cl)c1,2.88,1.85,1.29,1.21,1.03,2.2,0.81,-0.26,2.5,1.44,2.05,1.14,6.42,1.7,7.89,2.84,4.63,-0.64,1.65,1.29
